Assay results published in PubChem BioAssay AID504815 (NMMLSC, 2011).
Entries with a potency or affinity are not part of this list.

These molecules were tested against Beta-adrenergic receptor kinase 1 (Homo sapiens) (UniProt P25098) (assay: Concentration-response of GRK2 aptamer binding blockers, biochemical bead flow cytometry, cherry pick 2 (AID 504815)). Settings: biotinylated GRK2 beads, FAM-aptamer displacement; series mostly up to 33 µM; aptamer binding inhibition: at the top concentration;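 active means compounds with a tight curve fit, inhibition span over 25% and half-maximal concentration below 10 µM; inactive means the rest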.
Chain of Beta-adrenergic receptor kinase 1 (Homo sapiens) (P25098 whole entry, looked up): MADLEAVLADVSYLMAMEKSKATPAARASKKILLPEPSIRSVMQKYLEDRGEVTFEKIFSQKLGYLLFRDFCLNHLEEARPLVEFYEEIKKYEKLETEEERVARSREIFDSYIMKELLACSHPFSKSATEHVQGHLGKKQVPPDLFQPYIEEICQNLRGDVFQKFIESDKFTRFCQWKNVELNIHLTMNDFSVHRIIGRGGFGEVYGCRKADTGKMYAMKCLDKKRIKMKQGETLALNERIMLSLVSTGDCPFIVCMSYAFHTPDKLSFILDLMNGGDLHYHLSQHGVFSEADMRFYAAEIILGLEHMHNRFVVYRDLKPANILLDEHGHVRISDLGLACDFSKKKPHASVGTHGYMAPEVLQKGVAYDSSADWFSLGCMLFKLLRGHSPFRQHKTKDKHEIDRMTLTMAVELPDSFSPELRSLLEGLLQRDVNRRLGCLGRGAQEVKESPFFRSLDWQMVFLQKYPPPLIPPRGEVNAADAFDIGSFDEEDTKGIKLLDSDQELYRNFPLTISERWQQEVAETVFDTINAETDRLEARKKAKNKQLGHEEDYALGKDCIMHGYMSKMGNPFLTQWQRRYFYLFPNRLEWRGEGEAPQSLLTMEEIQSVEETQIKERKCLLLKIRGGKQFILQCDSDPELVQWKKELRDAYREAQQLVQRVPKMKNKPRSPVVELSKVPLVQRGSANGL

Aptamer binding inhibition, inactive:
CCN(CC)c1ccc(NC(=O)CCS(=O)(=O)c2ccc(Br)cc2)c(C)c1 58.8%, CCc1ccccc1NC(=O)CCS(=O)(=O)c1ccc(OC)cc1 51.4%, CCc1ccccc1NC(=O)CCS(=O)(=O)c1ccc(Br)cc1 54.1%, COc1ccc([N+](=O)[O-])cc1NC(=O)CCS(=O)(=O)c1ccc(Br)cc1 47.6%, C#CCSc1nc2sc3c(c2c(=O)n1C)CCC3 83.5%, CCOc1ccccc1NC(=O)CCS(=O)(=O)c1ccc(Br)cc1 93.7%, O=C(CCS(=O)(=O)c1ccc(Br)cc1)NCc1cccs1 84.7%, O=C(CCS(=O)(=O)c1ccc(Br)cc1)NCc1ccco1 66.6%, O=C(CCS(=O)(=O)c1ccc(Br)cc1)NCCc1ccc(Cl)cc1 56.4%, O=C(CCS(=O)(=O)c1ccc(Br)cc1)NC1CCCC1 60%, CCOc1ccc(NC(=O)CCS(=O)(=O)c2ccc(Br)cc2)cc1 67.8%, COc1ccc(-c2csc3nc(-c4ccc(C)cc4)oc(=O)c23)cc1OC 76.8%, COc1ccc(Cl)cc1NC(=O)CCS(=O)(=O)c1ccc(Br)cc1 92.7%, O=C(CCS(=O)(=O)c1ccc(Br)cc1)NCCc1ccccc1 66.6%, COC(=O)c1ccc(NC(=O)CCS(=O)(=O)c2ccc(Br)cc2)cc1 72.6%, O=C(CCS(=O)(=O)c1ccc(Br)cc1)NCc1ccc(F)cc1 79.2%, Cc1ccccc1NC(=O)CCS(=O)(=O)c1ccc(Br)cc1 41.5%, COc1ccc(CNC(=O)CCS(=O)(=O)c2ccc(Br)cc2)cc1 70.9%, O=C(CCS(=O)(=O)c1ccc(Br)cc1)Nc1cc(F)ccc1F 66.9%, O=C(CCS(=O)(=O)c1ccc(Br)cc1)Nc1ccc(Br)cc1F 69.3%
